# Measurements from article PMC7862700, “An all-to-all approach to the identification of sequence-specific readers for epigenetic DNA modifications on cytosine”.
# Key:
# Experiment in all cases: DAPPL (digital affinity profiling via proximity ligation, sequencing); 10 mM Tris-HCl pH 7.5, 50 mM NaCl, 1 mM DTT, 4% glycerol, room temperature, 30 min; GST-TFs on glutathione beads, 16-mer random dsDNA library, 0.1% formaldehyde crosslink after washing; high values mean tight binding
# Conditions in all cases: protein: recombinant; tags: N-terminal GST; dsDNA, one strand shown
# [1] = molecular target: T1, FLI1 (Homo sapiens, UniProt Q01543 1-452)
# T1 sequence: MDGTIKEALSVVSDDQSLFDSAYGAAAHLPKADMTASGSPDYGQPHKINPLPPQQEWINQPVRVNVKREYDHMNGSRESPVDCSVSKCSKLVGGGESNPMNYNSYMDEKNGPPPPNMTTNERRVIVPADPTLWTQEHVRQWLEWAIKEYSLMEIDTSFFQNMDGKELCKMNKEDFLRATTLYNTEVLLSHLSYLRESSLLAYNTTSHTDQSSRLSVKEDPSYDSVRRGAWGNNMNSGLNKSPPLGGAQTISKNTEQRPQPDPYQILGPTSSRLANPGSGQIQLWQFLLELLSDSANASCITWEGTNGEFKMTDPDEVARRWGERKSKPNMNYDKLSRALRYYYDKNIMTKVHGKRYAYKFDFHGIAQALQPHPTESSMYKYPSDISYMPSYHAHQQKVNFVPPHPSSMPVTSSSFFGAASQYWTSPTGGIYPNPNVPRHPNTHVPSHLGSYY
# Summary of the method: (§1)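 In yeast, human transcription factors were expressed with a GST fusion, then pulled down on glutathione beads and given DNA barcodes. Pooled with a tag-only sample, they were exposed to 200 nmole of a 16-mer random double-stranded DNA library (Tris/NaCl/DTT/glycerol buffer, room temperature, 30 min), washed, crosslinked with 0.1% formaldehyde, proximity-ligated using BsaI/T4 ligase for 1 h at 37 °C, PCR-amplified and read on an Illumina NextSeq500. Each hexamer's frequency of reads for a factor, divided by the matching frequency for the tag-only sample, gives the binding signal.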
# [2] = molecular target: T2, ELK3 (Homo sapiens, UniProt P41970 1-407)
# T2 sequence: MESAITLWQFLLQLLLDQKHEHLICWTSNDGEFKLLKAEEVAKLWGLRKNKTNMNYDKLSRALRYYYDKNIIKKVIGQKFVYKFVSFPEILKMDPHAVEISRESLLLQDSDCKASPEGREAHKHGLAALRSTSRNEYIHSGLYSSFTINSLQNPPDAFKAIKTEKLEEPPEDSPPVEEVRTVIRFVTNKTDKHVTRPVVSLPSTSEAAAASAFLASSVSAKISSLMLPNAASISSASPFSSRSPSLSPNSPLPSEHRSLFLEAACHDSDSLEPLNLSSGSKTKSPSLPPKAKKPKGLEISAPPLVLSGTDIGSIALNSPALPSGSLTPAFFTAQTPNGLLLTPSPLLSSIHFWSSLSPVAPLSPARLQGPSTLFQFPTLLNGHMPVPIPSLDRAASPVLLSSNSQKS
# Summary of the method: as §1
# [3] = molecular target: T3, SPIC (Homo sapiens, UniProt Q8N5J4 1-248)
# T3 sequence: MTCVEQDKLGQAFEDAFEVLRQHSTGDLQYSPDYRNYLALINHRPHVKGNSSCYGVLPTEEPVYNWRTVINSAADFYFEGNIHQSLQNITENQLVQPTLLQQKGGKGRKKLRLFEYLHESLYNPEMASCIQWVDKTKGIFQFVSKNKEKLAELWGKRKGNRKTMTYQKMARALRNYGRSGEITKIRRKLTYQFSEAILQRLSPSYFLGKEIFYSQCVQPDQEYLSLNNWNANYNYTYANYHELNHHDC
# Summary of the method: as §1
# [4] = molecular target: T4, GABPA (Homo sapiens, UniProt Q06546 1-454)
# T4 sequence: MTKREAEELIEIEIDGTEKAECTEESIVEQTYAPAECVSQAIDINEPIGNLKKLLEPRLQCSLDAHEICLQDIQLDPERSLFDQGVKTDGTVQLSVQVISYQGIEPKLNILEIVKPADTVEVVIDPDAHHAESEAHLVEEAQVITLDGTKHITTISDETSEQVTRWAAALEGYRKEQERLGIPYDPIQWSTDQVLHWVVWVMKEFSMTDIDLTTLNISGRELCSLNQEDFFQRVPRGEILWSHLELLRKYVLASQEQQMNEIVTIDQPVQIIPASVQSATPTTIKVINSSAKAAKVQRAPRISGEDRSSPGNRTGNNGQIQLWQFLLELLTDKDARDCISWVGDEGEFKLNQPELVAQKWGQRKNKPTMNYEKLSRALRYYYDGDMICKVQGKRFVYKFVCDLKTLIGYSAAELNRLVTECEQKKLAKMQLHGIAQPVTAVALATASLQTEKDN
# Summary of the method: as §1
# [5] = molecular target: T5, ERG (Homo sapiens, UniProt P11308 1-479)
# T5 sequence: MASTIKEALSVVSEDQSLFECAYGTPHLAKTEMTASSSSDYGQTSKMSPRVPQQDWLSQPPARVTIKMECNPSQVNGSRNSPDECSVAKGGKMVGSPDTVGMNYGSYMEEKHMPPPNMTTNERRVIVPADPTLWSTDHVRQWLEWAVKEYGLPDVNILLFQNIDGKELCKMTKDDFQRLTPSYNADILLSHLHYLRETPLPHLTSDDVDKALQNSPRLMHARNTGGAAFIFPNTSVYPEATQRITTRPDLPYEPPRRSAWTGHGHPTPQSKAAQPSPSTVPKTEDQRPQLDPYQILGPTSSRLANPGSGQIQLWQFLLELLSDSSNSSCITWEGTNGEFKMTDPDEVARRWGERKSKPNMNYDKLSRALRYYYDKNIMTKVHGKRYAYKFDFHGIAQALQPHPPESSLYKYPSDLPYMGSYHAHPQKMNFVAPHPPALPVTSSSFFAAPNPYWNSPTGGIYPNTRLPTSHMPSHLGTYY
# Summary of the method: as §1
# [6] = molecular target: ELF1 (Homo sapiens, UniProt P32519 1-619)
# Chain of ELF1 (P32519 whole entry): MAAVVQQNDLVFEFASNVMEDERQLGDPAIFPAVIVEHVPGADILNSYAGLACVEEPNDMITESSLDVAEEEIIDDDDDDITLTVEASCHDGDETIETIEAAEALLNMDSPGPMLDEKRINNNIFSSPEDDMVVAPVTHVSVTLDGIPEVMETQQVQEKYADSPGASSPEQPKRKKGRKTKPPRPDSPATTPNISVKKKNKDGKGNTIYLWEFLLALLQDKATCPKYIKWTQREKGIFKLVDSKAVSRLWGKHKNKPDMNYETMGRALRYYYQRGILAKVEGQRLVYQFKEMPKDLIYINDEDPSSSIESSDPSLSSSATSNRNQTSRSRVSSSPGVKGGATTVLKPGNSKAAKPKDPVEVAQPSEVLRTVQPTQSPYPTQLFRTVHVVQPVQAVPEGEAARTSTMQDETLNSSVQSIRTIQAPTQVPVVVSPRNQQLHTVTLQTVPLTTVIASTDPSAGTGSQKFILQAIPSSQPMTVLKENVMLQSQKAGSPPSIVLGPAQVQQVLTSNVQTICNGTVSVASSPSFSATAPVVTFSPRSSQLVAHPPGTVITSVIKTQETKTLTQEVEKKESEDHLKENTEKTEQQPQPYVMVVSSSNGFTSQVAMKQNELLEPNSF
# Summary of the method: as §1
# [7] = molecular target: T6, EHF (Homo sapiens, UniProt Q9NZC4 1-300)
# T6 sequence: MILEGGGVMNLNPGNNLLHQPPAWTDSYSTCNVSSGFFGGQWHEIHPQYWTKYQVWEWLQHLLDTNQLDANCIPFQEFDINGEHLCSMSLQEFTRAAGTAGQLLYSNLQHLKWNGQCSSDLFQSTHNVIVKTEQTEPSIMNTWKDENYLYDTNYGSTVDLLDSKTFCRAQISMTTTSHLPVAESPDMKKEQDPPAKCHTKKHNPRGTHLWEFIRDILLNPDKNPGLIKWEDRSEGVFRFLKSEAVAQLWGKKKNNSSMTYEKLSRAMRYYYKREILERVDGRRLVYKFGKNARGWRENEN
# Summary of the method: as §1
# [8] = molecular target: SPIB (Homo sapiens, UniProt Q01892 1-262)
# Chain of SPIB (Q01892 whole entry): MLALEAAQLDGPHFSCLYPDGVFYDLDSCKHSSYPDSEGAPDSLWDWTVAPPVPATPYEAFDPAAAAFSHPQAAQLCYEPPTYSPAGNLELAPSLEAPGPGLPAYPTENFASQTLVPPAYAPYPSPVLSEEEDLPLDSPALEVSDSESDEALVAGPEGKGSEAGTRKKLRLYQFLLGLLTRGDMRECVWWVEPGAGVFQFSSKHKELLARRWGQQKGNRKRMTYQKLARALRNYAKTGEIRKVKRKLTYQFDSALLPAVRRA
# Summary of the method: as §1
# [9] = molecular target: ELF4 (Homo sapiens, UniProt Q99607 1-663)
# Chain of ELF4 (Q99607 whole entry): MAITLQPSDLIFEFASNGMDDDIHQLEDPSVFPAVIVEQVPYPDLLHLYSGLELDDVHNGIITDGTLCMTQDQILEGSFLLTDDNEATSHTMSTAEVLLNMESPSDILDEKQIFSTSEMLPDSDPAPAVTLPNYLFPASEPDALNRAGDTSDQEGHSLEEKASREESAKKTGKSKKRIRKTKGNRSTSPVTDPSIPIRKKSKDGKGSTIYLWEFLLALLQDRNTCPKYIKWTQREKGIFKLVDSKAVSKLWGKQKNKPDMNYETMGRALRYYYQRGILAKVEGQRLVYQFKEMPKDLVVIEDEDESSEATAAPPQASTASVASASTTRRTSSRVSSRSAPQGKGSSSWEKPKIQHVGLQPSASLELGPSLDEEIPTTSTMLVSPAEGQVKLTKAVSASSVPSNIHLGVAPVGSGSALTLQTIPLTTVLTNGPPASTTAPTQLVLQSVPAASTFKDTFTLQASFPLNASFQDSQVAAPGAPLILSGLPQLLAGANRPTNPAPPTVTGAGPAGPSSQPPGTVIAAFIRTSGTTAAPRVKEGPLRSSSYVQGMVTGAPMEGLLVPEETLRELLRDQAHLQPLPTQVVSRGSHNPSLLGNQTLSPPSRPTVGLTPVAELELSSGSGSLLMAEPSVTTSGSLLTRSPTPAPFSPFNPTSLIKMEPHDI
# Summary of the method: as §1
# [10] = molecular target: T7, ELK4 (Homo sapiens, UniProt P28324-2 1-405)
# T7 sequence: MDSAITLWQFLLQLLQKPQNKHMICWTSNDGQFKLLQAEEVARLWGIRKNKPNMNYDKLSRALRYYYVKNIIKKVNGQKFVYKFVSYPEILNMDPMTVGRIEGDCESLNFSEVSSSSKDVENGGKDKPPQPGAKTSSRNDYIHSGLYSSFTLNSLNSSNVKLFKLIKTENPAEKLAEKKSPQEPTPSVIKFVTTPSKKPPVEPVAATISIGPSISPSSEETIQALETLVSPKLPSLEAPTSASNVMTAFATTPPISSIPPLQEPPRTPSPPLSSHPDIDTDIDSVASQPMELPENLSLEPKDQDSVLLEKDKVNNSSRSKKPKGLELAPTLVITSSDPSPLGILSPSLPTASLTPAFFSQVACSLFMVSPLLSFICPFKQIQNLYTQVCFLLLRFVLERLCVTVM
# Summary of the method: as §1
# [11] = molecular target: T8, ELF3 (Homo sapiens, UniProt P78545 1-371)
# T8 sequence: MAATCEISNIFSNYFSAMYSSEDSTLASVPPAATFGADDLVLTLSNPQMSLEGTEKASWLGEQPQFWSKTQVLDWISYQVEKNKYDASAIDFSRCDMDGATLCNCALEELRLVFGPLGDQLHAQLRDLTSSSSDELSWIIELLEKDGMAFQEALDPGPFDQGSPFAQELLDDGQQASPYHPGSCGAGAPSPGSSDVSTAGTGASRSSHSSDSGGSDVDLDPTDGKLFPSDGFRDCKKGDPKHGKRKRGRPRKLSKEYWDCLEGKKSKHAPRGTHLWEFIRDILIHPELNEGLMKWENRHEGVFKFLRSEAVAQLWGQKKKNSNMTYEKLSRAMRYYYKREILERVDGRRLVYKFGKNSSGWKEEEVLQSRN
# Summary of the method: as §1
# [12] = molecular target: CRX (Homo sapiens, UniProt O43186 1-299)
# Chain of CRX (O43186 whole entry): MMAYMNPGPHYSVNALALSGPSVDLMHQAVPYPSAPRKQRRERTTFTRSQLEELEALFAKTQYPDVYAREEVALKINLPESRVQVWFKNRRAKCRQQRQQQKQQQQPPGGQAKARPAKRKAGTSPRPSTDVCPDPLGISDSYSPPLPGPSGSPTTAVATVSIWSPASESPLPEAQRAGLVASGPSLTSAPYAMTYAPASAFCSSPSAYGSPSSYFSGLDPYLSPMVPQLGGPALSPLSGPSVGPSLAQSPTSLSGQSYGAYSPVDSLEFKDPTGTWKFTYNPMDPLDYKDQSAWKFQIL
# Summary of the method: as §1
# [13] = molecular target: ETV1 (Homo sapiens, UniProt P50549 1-477)
# Chain of ETV1 (P50549 whole entry): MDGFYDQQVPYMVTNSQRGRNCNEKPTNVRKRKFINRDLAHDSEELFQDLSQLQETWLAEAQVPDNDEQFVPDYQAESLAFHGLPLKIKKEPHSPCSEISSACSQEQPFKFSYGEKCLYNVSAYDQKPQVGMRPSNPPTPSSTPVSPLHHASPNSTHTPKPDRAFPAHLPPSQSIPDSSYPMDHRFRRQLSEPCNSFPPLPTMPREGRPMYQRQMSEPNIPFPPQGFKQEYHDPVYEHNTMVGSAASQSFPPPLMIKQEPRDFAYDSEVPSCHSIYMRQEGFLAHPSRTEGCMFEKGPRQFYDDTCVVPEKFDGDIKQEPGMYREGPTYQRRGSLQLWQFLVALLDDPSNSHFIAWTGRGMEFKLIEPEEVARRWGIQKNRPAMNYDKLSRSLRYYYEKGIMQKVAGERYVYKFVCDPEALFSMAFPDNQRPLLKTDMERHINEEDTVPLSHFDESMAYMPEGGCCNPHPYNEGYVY
# Summary of the method: as §1
# [14] = molecular target: T9, ETV3L (Homo sapiens, UniProt Q6ZN32 1-361)
# T9 sequence: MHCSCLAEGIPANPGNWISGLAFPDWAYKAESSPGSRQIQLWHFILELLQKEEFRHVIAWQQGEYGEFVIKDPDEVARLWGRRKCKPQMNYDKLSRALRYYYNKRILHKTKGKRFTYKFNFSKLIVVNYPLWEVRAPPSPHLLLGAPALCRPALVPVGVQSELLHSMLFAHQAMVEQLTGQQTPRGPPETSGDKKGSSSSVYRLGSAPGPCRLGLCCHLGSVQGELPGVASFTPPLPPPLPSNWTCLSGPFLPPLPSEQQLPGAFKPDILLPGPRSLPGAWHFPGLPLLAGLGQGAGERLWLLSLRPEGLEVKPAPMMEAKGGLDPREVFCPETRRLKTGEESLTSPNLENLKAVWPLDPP
# Summary of the method: as §1
# [15] = molecular target: T10, ETS2 (Homo sapiens, UniProt P15036 1-469)
# T10 sequence: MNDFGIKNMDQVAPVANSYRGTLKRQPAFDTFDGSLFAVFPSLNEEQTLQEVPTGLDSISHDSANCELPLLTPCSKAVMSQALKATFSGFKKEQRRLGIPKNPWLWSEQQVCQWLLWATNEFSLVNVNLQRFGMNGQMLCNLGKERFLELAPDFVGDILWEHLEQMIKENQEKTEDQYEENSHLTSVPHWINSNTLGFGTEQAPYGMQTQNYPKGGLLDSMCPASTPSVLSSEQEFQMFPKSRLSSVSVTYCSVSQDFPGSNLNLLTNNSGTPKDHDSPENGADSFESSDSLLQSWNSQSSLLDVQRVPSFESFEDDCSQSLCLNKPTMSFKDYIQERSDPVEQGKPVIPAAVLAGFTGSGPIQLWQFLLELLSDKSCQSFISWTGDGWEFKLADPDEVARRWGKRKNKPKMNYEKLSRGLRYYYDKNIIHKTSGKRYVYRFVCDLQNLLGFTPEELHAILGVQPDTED
# Summary of the method: as §1
# [16] = molecular target: T11, SPDEF (Homo sapiens, UniProt O95238 1-335)
# T11 sequence: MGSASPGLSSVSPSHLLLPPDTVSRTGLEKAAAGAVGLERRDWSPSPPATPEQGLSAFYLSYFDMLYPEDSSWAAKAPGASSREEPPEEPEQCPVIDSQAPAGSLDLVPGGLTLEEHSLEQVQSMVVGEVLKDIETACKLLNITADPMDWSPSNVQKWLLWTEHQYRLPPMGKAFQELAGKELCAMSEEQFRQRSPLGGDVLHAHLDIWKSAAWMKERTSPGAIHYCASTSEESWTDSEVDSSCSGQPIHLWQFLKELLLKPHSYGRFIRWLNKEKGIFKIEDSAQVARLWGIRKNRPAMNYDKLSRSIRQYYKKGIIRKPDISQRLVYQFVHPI
# Summary of the method: as §1
# [17] = molecular target: T12, ETV7 (Homo sapiens, UniProt Q9Y603 1-341)
# T12 sequence: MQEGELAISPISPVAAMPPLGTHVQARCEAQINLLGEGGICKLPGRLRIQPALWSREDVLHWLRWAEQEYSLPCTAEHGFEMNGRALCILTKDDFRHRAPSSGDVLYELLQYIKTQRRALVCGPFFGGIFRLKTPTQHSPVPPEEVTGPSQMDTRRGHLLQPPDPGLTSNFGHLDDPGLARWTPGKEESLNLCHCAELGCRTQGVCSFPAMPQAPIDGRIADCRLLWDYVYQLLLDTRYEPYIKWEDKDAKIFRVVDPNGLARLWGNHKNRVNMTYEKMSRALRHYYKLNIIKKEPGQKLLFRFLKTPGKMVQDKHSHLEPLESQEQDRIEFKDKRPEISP
# Summary of the method: as §1
Sequence,binding signal [1],binding signal [2],binding signal [3],binding signal [4],binding signal [5],binding signal [6],binding signal [7],binding signal [8],binding signal [9],binding signal [10],binding signal [11],binding signal [12],binding signal [13],binding signal [14],binding signal [15],binding signal [16],binding signal [17]
GTGTAC,"1.07 fold enrichment (6-mer frequency, TF over GST control)","1.03 fold enrichment (6-mer frequency, TF over GST control)","1.2 fold enrichment (6-mer frequency, TF over GST control)",,,,,,,,,,,,,,
TGTGAT,"1.16 fold enrichment (6-mer frequency, TF over GST control)",,,"1.01 fold enrichment (6-mer frequency, TF over GST control)","1.06 fold enrichment (6-mer frequency, TF over GST control)","1.01 fold enrichment (6-mer frequency, TF over GST control)","1.03 fold enrichment (6-mer frequency, TF over GST control)","1.01 fold enrichment (6-mer frequency, TF over GST control)","1.05 fold enrichment (6-mer frequency, TF over GST control)","1.07 fold enrichment (6-mer frequency, TF over GST control)","1.14 fold enrichment (6-mer frequency, TF over GST control)","1.12 fold enrichment (6-mer frequency, TF over GST control)","1.08 fold enrichment (6-mer frequency, TF over GST control)","1.01 fold enrichment (6-mer frequency, TF over GST control)","1.09 fold enrichment (6-mer frequency, TF over GST control)","1.06 fold enrichment (6-mer frequency, TF over GST control)","1.05 fold enrichment (6-mer frequency, TF over GST control)"
